Assay results taken from the supplement of paper PMC13380429.

Key:
[1] = system: Vero E6 infected with SARS-CoV-2; assay: morphology score (similarity to uninfected cells); higher = more like uninfected cells; conditions: 24 h
[2] = system: Vero E6 infected with SARS-CoV-2; assay: SARS-CoV-2 infection rate relative to infected DMSO; higher = more infection, active = 60 or less; conditions: 24 h

Structure (SMILES) | morphology score [1] | SARS-CoV-2 infection rate [2]
CCOC(=O)CSCCC1NC(C(=O)O)CS1 (configuration not stated) [letosteine] (10 µM) | -0.0697 | 117% (inactive)
O=c1[nH]nc2c3c(cccc13)N=C(CN1Cc3ccccc3C1)N2 (10 µM) | 0.219 | 91% (inactive)
c1ccc2c(c1)CCC[C@H]2Nc1nc2ccccc2[nH]1 (10 µM) | 0.268 | 89% (inactive)
Cn1cc(-c2cnn3c(N)c(Br)c([C@@H]4CCCNC4)nc23)cn1 (10 µM) | 0.535 | 82% (inactive)
CC(C)(C)c1cc(C(=O)/C(C#N)=N/Nc2cccc(Cl)c2)no1 (10 µM) | -0.0513 | 104% (inactive)
C[C@]12Cc3c[nH]nc3C[C@@H]1CC[C@@H]1[C@@H]2CC[C@@]2(C)[C@H]1CC[C@]2(C)O [stanozolol] (10 µM) | -0.305 | 110% (inactive)
OCc1ccc(CO)o1 [2,5-furandimethanol] (10 µM) | 0.0908 | 112% (inactive)
NC(=O)c1nc(F)cnc1O [Favipiravir] (10 µM) | 0.0924 | 108% (inactive)
c1ccc2c(c1)CCCc1cc(NCCN3CCOCC3)nnc1-2 (10 µM) | -0.11 | 116% (inactive)
Clc1ccc(-c2nc3sccn3c2/C=N/OCc2ccc(Cl)c(Cl)c2)cc1 (10 µM) | 0.00562 | 107% (inactive)
CN1CCCC(CN2c3ccccc3Sc3ccccc32)C1 (configuration not stated) [mepazine] (10 µM) | 0.538 | 60.5% (inactive)
CN1C(=O)N(c2cc(Cl)cc(Cl)c2)C(=O)[C@@]1(C)Cc1ccc(Br)cc1 (10 µM) | 0.25 | 96.5% (inactive)
O=C1NCCN1c1ncc([N+](=O)[O-])s1 [niridazole] (10 µM) | 0.233 | 95% (inactive)
CCCCOc1c(C(=O)c2c(F)cc(C)cc2F)c[nH]c2nncc1-2 (10 µM) | 0.383 | 104% (inactive)
COc1ccc(CCN)cc1OC [homoveratrylamine] (10 µM) | -0.0152 | 118% (inactive)
CCCCCCCCOc1ccccc1C(=O)Nc1ccc(C(=O)OCC[N+](C)(CC)CC)cc1 [otilonium] (10 µM) | 0.299 | 101% (inactive)

Structure (SMILES) | morphology score [1] | SARS-CoV-2 infection rate [2]
Cc1cc(CN2CCN(c3c(Br)cnc4nc(-c5ccc(N6CCN(C)CC6)cc5)[nH]c34)CC2)no1 (10 µM) | 0.247 | 116% (inactive)
CNCCC(Oc1ccc(C(F)(F)F)cc1)c1ccccc1 (configuration not stated) [fluoxetine] (10 µM) | 0.539 | 66% (inactive)
C[C@@]12C[C@@]3(O)O[C@@H](O1)[C@]1(COC(=O)c4ccccc4)[C@H]3C[C@@]12O[C@@H]1O[C@H](CO)[C@@H](O)[C@H](O)[C@H]1O [paeoniflorin] (10 µM) | 0.192 | 92.5% (inactive)
OC(CCN1CCCCC1)(c1ccccc1)c1ccccc1 [pridinol] (10 µM) | 0.0166 | 108% (inactive)
CC(C)NCCN(C(C)C)S(=O)(=O)c1ccc(Cl)cc1Cl (10 µM) | -0.0999 | 110% (inactive)
CN1CCN(CCc2ccc(Cl)c(Cl)c2)CC1 (10 µM) | 0.156 | 94% (inactive)
O=S(=O)(O)c1ccc(O)cc1 [4-phenolsulfonic-acid] (10 µM) | -0.0939 | 114% (inactive)
CCOC(=O)c1c(CSc2ccccc2)n(C)c2cc(Br)c(O)c(CN(C)C)c12 [arbidol] (10 µM) | 0.126 | 87.5% (inactive)
CN(C)C(=O)N[C@H]1CC[C@H](CCN2CCN(c3cccc(Cl)c3Cl)CC2)CC1 [cariprazine] (10 µM) | -0.0979 | 113% (inactive)
Cc1nc(=O)c2cc(CN(C)c3ccc(C(=O)N[C@@H](CCC(=O)O)C(=O)O)s3)ccc2[nH]1 [raltitrexed] (0.833333 µM) | -0.207 | 104% (inactive)
O=C(C[C@H]1CC(c2ccc(F)cc2F)=NO1)N1CCOCC1 (racemic) (10 µM) | 0.00815 | 103% (inactive)
CC[N+](CC)(CC)CCOc1ccc(/C=C/c2ccccc2)cc1 (10 µM) | -0.141 | 105% (inactive)
COc1ccc(Cc2nccc3cc(OC)c(OC)cc23)cc1OC [papaverine] (10 µM) | 0.169 | 105% (inactive)
CCCCN(CCCC)CC(O)c1cc(Cl)cc2c1-c1ccc(Cl)cc1/C2=C/c1ccc(Cl)cc1 (configuration not stated) [lumefantrine] (10 µM) | 0.15 | 91.5% (inactive)
O=C(O)c1c(Cl)c(Cl)c(Cl)c(Cl)c1-c1c2cc(I)c(=O)c(I)c-2oc2c(I)c(O)c(I)cc12 [rose-bengal] (0.833333 µM) | 0.318 | 98.2% (inactive)
